Screens deposited in PubChem BioAssay by several laboratories.
Hits are enriched below; roughly 2.3% of the tested compounds scored in any of these assays.
ADAM10 inh = inhibitors of human ADAM10 | inhibition, % at 7 µM | recombinant ADAM10, EDANS/DABCYL FRET peptide cleavage, 3 h | O14672 | actives 0.62% (n = 370,000);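 active means inhibition above a per-campaign cutoff equal to the mean of compounds falling between control-based bounds plus 3 SD, cut at about 20% in these data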;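 further: 0% = DMSO wells while the 100% control is not disclosed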
Target sequence (O14672 214-748 limits assumed): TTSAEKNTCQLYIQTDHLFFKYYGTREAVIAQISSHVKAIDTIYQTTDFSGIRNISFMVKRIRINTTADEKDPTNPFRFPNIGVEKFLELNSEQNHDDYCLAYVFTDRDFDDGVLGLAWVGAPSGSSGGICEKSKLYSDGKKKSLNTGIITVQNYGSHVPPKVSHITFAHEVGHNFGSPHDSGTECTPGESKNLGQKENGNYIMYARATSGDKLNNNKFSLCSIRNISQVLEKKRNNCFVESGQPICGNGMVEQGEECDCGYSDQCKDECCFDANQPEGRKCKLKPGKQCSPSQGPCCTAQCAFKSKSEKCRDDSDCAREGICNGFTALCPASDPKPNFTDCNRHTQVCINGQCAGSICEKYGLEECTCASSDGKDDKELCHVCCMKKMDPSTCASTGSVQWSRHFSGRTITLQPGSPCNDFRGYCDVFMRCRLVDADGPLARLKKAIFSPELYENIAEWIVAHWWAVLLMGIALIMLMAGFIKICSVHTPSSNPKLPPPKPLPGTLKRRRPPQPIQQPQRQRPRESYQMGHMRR
ADAM17 inh = inhibits human ADAM17; recombinant ADAM17, EDANS/DABCYL FRET peptide cleavage; inhibition, % at 6.95 µM; actives 0.83% (n = 370,000);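 active means inhibition above the mean of compounds lying between control limits plus 3 SD, set per campaign, cut at about 8.5% in these data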;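 further: 0% = DMSO-only wells as the low control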
proKLK7 act = activators of human kallikrein-7 zymogen; activation, % at 7 µM; actives 0.9% (n = 370,000); AID 652039; purified proKLK7, EDANS-DABCYL substrate fluorescence; 100% is mature enzyme control, 0% vehicle; P49862;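 active means activation above the mean of all tested compounds plus 3 SD, computed per campaign excluding outliers beyond control limits, cut at about 13% in these data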
V-ATPase pH = regulators of yeast V-ATPase proton transport; response, % at 10 µM; S. cerevisiae, pHLuorin cytosolic pH fluorescence; actives 0.37% (n = 350,000); in the data active means response mostly above about 7.3%, no sharp cut-off; inactive means mostly below about 5.4%; further: actives read high
KLK7 act conf = proKLK7 activation, confirmation. shares compounds with proKLK7 act. purified proKLK7, EDANS-DABCYL substrate fluorescence; scaled: vehicle 0, mature enzyme 100. activation, % at 7 µM. actives 68% (n = 3,200);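 active means activation, as change over the incubation, above the mean of all tested compounds plus 3 SD, cut at about 13% in these data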
EDANS interfere = optically interferes with EDANS-DABCYL signal, flagging KLK7 hits; shares compounds with proKLK7 act; EDANS-DABCYL substrate fluorescence interference, no enzyme, 4 h; solvent 0%, active enzyme control 100%; activation, % at 7 µM; actives 80% (n = 3,200); AID 686952;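 active means activation above the all-compound mean plus 3 SD, ignoring values outside control-based bounds, cut at about 4.8% in these data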;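 further: value is the 4 h activation minus the activation read at time zero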
EDANS interf = EDANS fluorescence interference in dose response, no enzyme; shares compounds with proKLK7 act; actives 20% (n = 250); EC50, µM; EDANS-DABCYL peptide fluorescence interference; AID 720493;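 active means compounds that raise the fluorescence signal in this interference counterscreen, with EC50 at or below 10 µM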;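 further: intact quenched peptide substrate alone read at 355 nm excitation and 520 nm emission; signal is fluorescence gain from T0 to T4 after four hours at room temperature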
Numbers without * were called inactive; i = inactive; . = not tested or not shown.

SMILES	ADAM10 inh	ADAM17 inh	proKLK7 act	V-ATPase pH	KLK7 act conf	EDANS interfere	others
COC(=O)c1cc2c(c3c4cc(OC)ccc4n(S(=O)(=O)c4cccc(C)c4)c13)C(=O)N(C)C2	1	1	-2	.	.	.
Cc1ccc(-c2nnc(SCC(=O)c3ccc(O)c(O)c3)n2-c2ccc(Cl)cc2)cc1	8	3	0	.	.	.
Cc1cc(=O)oc2c3c(cc(OCC(=O)N[C@@H](Cc4ccccc4)C(=O)O)c12)OC(C)(C)CC3	i	i	32*	-1	41*	25*	EDANS interf=>69
CCO[C@H]1OC(C(=O)NCc2nc3ccccc3[nH]2)=C[C@@H](c2ccccc2)[C@@H]1CCCO	-3	-2	0	0	.	.
COc1cc(-c2nnc(SCC(=O)NN=Cc3c[nH]c4ccccc34)n2-c2ccccc2)cc(OC)c1OC	9	6	0	.	.	.
Cc1cccn2c(=O)c3cc(C#N)c(=NC(=O)c4ccccc4)n(Cc4ccco4)c3nc12	i	i	45*	5	27*	17*	EDANS interf=7.8*
Cc1cc(C(=O)NCc2ccco2)c2ccccc2n1	-16	-9	-1	-2	.	.
O=C(COC(=O)CCCNC(=O)c1ccc(Cl)cc1)NC1CC1	-6	-9	14*	0	-1	-1
CC[C@H](CCC(=O)N(c1ccccc1)c1ccccc1)C1CC1	4	1	0	.	.	.
CCCOc1ccc(N2C(=O)CC(N(Cc3ccccc3)N=O)C2=O)cc1 (stereo unspecified)	-7	2	0	2	.	.
COc1cccc2c3c(c(C)nc12)CC(C)O3 (stereo unspecified)	-268	-105	48*	0	8	12*
O=C(Nc1c(-c2ccc(F)cc2)nc2ncccn12)C1CC1	i	-262	25*	.	36*	38*
Cc1oc2c(CN3CCOCC3)c(O)ccc2c(=O)c1-c1ccc(Br)cc1	i	-154	11	3	.	.
CCOc1ccc(C2C(C(=O)OC)=CN(CCOC)C=C2C(=O)OC)cc1	i	i	26*	3	-4	-2
CCc1ccc(-c2cn3nc(C)c(C)nc3n2)cc1	i	i	49*	-4	73*	72*
COc1ccc(-c2ccnc3c(C#N)cnn23)cc1	i	i	60*	4	69*	85*
O=C(C1CCCN1S(=O)(=O)c1cccc([N+](=O)[O-])c1)N1CCN(c2ccccc2)CC1 (stereo unspecified)	5	3	0	.	.	.
Nc1ccc(-c2nc3ccc([N+](=O)[O-])cc3[nH]2)cc1	7	3	0	1	.	.
Cc1ccc(C)c(-n2c3nc(=O)n(C)c(=O)c-3cc3ccccc32)c1	i	-337	28*	1	15*	23*
C[C@@H](NC(=O)c1[nH]cnc1C(=O)Nc1ccccc1)c1ccccc1	16	3	0	-4	.	.
Cc1ccc(-n2c(SCC(=O)Nc3ccc4c(c3)OCCO4)nnc2-c2ccccn2)cc1	3	-2	0	.	.	.
Cc1ccc(NC(=O)C2=CC(c3cccs3)=NS(=O)(=O)N2C)cc1	-6	-4	18*	-1	22*	13*	EDANS interf=i
COC(=O)C1=C(C)N(Cc2ccc(C(F)(F)F)cc2)C(=NCc2ccccc2C(F)(F)F)NC1c1ccc(Cl)cc1 (stereo unspecified)	-1	-5	0	.	.	.
COc1ccc(OC)c(S(=O)(=O)N2CCCCC2C(=O)N2CCCN(C)CC2)c1 (stereo unspecified)	4	2	0	.	.	.
COc1ccc(-n2nc(C(=O)NCC(=O)Nc3cc(OC)c(OC)c(OC)c3)c3ccccc3c2=O)cc1OC	1	-2	42*	2	66*	66*
SMILES	ADAM10 inh	ADAM17 inh	proKLK7 act	V-ATPase pH	KLK7 act conf	EDANS interfere	others
CCCC(c1nnnn1C(C)(C)CC)N(Cc1ccco1)Cc1cc2ccc(OC)cc2[nH]c1=O (stereo unspecified)	i	-185	19*	6	-2	-1
COC(=O)c1cc(N=CC2=C(O)CC(C)(C)CC2=O)cc(C(=O)OC)c1	-314	-91	25*	1	47*	45*
O=[N+]([O-])c1ccc(CSc2nnc(-c3cccc(Cl)c3)n2Cc2ccco2)cc1	7	5	0	.	.	.
Cc1ccc(-c2cc(C(=O)N3CC(C)CC(C)C3)c3ccccc3n2)o1 (stereo unspecified)	-200	-68	-13	-2	.	.
O=C(O)c1ccc(-c2nc(-c3ccccc3)c(-c3ccccc3)[nH]2)cc1	i	i	46*	-1	79*	81*
COc1cc2c(cc1OC)C(COc1ccc(F)cc1)NCC2 (stereo unspecified)	-15	-5	2	-5	.	.
CN(C)c1nc2sc3c(c2c(=O)n1C)CC(C)(C)OC3	-7	-8	0	3	.	.
O=c1c(-c2ccc(Br)cc2)coc2c(CN3CCOCC3)c(O)ccc12	-238	-78	14*	-3	13*	5.8*	EDANS interf=>69
O=S1(=O)c2c(cccc2N2CC[C@H](O)C2)O[C@H]2CCN1C2	-9	-5	0	.	.	.
CN(C)c1ccc(-c2nc3cc(N)ccc3o2)cc1	i	-427	23*	2	10	24*
COc1ccc(NC(=O)Nc2ccc3c(c2)CC(=O)N([C@H](C)CO)C[C@@H](C)[C@H](CN(C)C(=O)Nc2ccccc2)O3)cc1	3	4	1	4	.	.
Cc1ccc(NC(=O)OC2CC3CC2[C@H]2CCCCN2[C@H]3C)cc1 (stereo partly specified)	-7	-3	0	.	.	.
COCCn1c(N)c(C#N)c2nc3ccccc3nc21	i	i	62*	-6	60*	72*
COc1ccc2c(=O)c(N3C(=O)c4ccccc4C3=O)c(C)oc2c1	-103	-34	0	1	.	.
COC(=O)Cc1c(C)c2ccc(OCC(=O)N3CCOCC3)cc2oc1=O	i	-200	4	-6	.	.
N#Cc1c(N)n(CCc2ccc(F)cc2)c2nc3ccccc3nc12	i	i	32*	2	-48	-68
COC(=O)/C=C1\OC(C)c2ccccc21 (stereo unspecified)	-1	0	0	.	.	.
CCN1CCN(c2cc(C)c3cc(NC(=S)N4CCN(c5ccccc5F)CC4)ccc3n2)CC1	-358	-118	14*	1	1	2
Cc1cccc(C(=O)Nc2c(-c3ccccc3)nc3ncccn23)c1	-257	-77	9	.	.	.
COC(=O)C1C(O)=C(C=Nc2cccc3ccccc23)C(=O)CC1(C)C (stereo unspecified)	-221	-83	34*	-4	25*	23*
CCOC(=O)c1c(C)[nH]c(C(=O)COC(=O)CCSc2ccccc2)c1C	-2	1	0	1	.	.
